These results are taken from PubChem BioAssay (Tox21).

Inconclusive results are not listed. Values without a mark were called inactive. Active and inactive are the calls of the source. Unless noted, calls follow the shape of the full dose curve.

Experiment [1] can be described thus: qHTS assay to identify small molecule agonists of the peroxisome proliferator-activated receptor delta (PPARd) signaling pathway - cell viability counter screen (AID 743211; active = well fitted curve in the direction sought with a large enough effect in the repeat runs; an effect the other way counts as inactive or inconclusive; also: potency is read from the fitted curve at half-maximal effect; nearly all actives have a fitted effect of over 55% in size). The essentials: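 HEK293H PPARd-bla, 3000 cells/well; 5 h preincubation 37C/5% CO2; cpd in DMSO, 17 h 37C; B/G FRET substrate 2 h RT; CellTiter-Glo 30 min RT, luminescence.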
A general note: qHTS replaces the single test concentration by a dilution series.

Experiment [2] is described as follows: qHTS assay to identify small molecule antagonists of the peroxisome proliferator-activated receptor delta (PPARd) signaling pathway - cell viability counter screen (AID 743213; active = well fitted curve in the direction sought with a large enough effect in the repeat runs; an effect the other way counts as inactive or inconclusive; also: % is scaled to controls: 0 for no effect and ±100 for the full control effect; nearly all actives have a fitted effect of over 50% in size). The essentials:
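CellTiter-Glo was added to PPARd-bla HEK293H wells following 17 h compound treatment in the presence of 300 nM L165041. Luminescence was recorded after 30 min at room temperature.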

Experiment [3] deals with Peroxisome proliferator-activated receptor delta (Homo sapiens) (UniProt Q03181). Put plainly: qHTS assay to identify small molecule antagonists of the peroxisome proliferator-activated receptor delta (PPARd) signaling pathway (AID 743215; active = well fitted inhibition curve with a large enough effect in the signal ratio in the repeat runs, not every such curve was filed as active; the % refers to the signal ratio;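 also: cells stimulated with agonist L165041 at 300 nM final during compound exposure; series mostly up to about 62 µM; % is scaled to controls: 0 for no effect and ±100 for the full control effect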). The essentials:
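Screen format: qHTS, antagonist mode. HEK293H PPARd-bla cells received compound and 300 nM L165041 (final), 17 h, 37 C. Beta-lactamase detected via FRET substrate fluorescence, 2 h, room temperature.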

Experiment [4] in a line: qHTS assay to identify small molecule agonists of the farnesoid-X-receptor (FXR) signaling pathway - cell viability counter screen (AID 743218; active = well fitted curve in the direction sought with a large enough effect in the repeat runs; an effect the other way counts as inactive or inconclusive; also: potency is read from the fitted curve at half-maximal effect; nearly all actives have a fitted effect of over 45% in size). The essentials:
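Same-well cytotoxicity check on FXR-UAS-bla HEK 293T cells: 5 h attachment, 16 h compound at 37 C, CellTiter-Glo luminescence read at room temperature after 30 min.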

For experiment [5], the target named is Bile acid receptor (Homo sapiens) (UniProt Q96RI1). In words: qHTS assay to identify small molecule agonists of the farnesoid-X-receptor (FXR) signaling pathway (AID 743220; active = well fitted activation curve with a large enough effect in the signal ratio in the repeat runs, not every such curve was filed as active; the % refers to the signal ratio; also: % is scaled to controls: 0 for no effect and ±100 for the full control effect). The essentials: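 FXR-UAS-bla HEK 293T cells carrying a UAS-driven beta-lactamase reporter were plated for 5 h at 37C/5% CO2, then exposed to DMSO-dissolved Tox21 10K compounds for 16 h at 37C. A LiveBLAzer B/G FRET substrate was loaded for 2 h at room temperature before fluorescence reading.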
Sequence of Bile acid receptor (Homo sapiens) (Q96RI1 whole entry, looked up): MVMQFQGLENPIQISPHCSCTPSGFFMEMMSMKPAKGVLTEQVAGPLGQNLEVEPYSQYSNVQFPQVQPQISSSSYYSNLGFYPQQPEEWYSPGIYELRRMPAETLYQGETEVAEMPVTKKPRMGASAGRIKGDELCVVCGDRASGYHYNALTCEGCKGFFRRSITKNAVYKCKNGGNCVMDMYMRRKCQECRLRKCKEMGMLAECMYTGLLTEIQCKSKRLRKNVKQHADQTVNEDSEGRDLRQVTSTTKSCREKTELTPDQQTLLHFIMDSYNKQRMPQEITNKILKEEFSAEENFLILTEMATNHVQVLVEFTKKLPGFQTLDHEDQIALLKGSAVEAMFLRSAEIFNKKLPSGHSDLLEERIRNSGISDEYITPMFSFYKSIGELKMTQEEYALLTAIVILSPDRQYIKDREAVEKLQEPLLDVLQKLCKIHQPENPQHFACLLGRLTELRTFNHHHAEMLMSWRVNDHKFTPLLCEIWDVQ

Experiment [6] is described as follows: qHTS assay to identify small molecule antagonists of the farnesoid-X-receptor (FXR) signaling pathway - cell viability counter screen (AID 743221; active = well fitted cell-killing curve with a large enough effect in the repeat runs, not every such curve was filed as active; also: % is scaled to controls: 0 for no effect and ±100 for the full control effect; nearly all actives have a fitted effect of over 50% in size). The essentials: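 Luminescence from CellTiter-Glo measures cytotoxicity in GeneBLAzer FXR-UAS-bla HEK 293T cells. Cells were exposed to compounds with 50 uM chenodeoxycholic acid (final) for 16 h at 37 C, in wells also used for the reporter readout.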

In experiment [7] the target is Vitamin D3 receptor (Homo sapiens) (UniProt P11473). Put plainly: qHTS assay to identify small molecule agonists of the vitamin D receptor (VDR) signaling pathway (AID 743222). Also: % is scaled to controls: 0 for no effect and ±100 for the full control effect. The essentials:
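Using LiveBLAzer B/G FRET detection, agonism was scored in VDR-bla cells exposed overnight (16 h, 37C) to DMSO-dissolved compounds; substrate incubation was 2 h at room temperature.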

For experiment [8] the target is unchanged. In words: qHTS assay to identify small molecule antagonists of the vitamin D receptor (VDR) signaling pathway (AID 743223; active = well fitted inhibition curve with a large enough effect in the signal ratio in the repeat runs, not every such curve was filed as active; the % refers to the signal ratio; also: % is scaled to controls: 0 for no effect and ±100 for the full control effect). The essentials: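 Antagonist mode uses 1alpha,25-dihydroxyvitamin D3 at 3 nM final as stimulus. VDR-bla cells receive compounds in DMSO, incubate 16 h at 37C, then a beta-lactamase FRET substrate for 2 h at room temperature before fluorescence measurement.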

A short description of experiment [9]: qHTS assay to identify small molecule agonists of the vitamin D receptor (VDR) signaling pathway - cell viability counter screen (AID 743224; active = well fitted curve in the direction sought with a large enough effect in the repeat runs; an effect the other way counts as inactive or inconclusive; also: series mostly up to about 63 µM; % is scaled to controls: 0 for no effect and ±100 for the full control effect; nearly all actives have a fitted effect of over 50% in size). The essentials:
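Counter screen for cytotoxicity: VDR-bla cells at 2,000 cells/well, 16 h compound exposure, then CellTiter-Glo luminescence after the beta-lactamase measurement.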

Experiment [10] is described as follows: qHTS assay to identify small molecule antagonists of the vitamin D receptor (VDR) signaling pathway - cell viability counter screen (AID 743225; active = well fitted curve in the direction sought with a large enough effect in the repeat runs; an effect the other way counts as inactive or inconclusive; also: % is scaled to controls: 0 for no effect and ±100 for the full control effect; nearly all actives have a fitted effect of over 50% in size). The essentials:
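Read-out: CellTiter-Glo luminescence measured 30 min after reagent addition at room temperature. Cells were VDR-bla HEK 293T exposed 16 h at 37C, 5% CO2, to compound with 3 nM final calcitriol agonist.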

Experiment [11] is described as follows: qHTS assay to identify small molecule antagonists of the retinoid-related orphan receptor gamma (ROR-gamma) signaling pathway - cell viability counter screen (AID 1159520; active = well fitted curve in the direction sought with a large enough effect in the repeat runs; an effect the other way counts as inactive or inconclusive). The essentials:
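Tet-on ROR gamma CHO cells were given compounds for 2 hr, then doxycycline hyclate at 1 uM final, and incubated 16 hr at 37 C. Viability was measured as ATP content by CellTiter-Glo luminescence.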

For experiment [12], the target named is Nuclear receptor ROR-gamma (Homo sapiens) (UniProt P51449). Put plainly: qHTS assay to identify small molecule antagonists of the retinoid-related orphan receptor gamma (ROR-gamma) signaling pathway (AID 1159521; active = well fitted curve in the direction sought with a large enough effect in the repeat runs; an effect the other way counts as inactive or inconclusive). The essentials:
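CHO Tet-on RORγ, RORE-luc reporter. Cpd 2 h pre-incubation, then dox hyclate 1 uM final, 16 h, 37 C/5% CO2. ONE-Glo luminescence; decrease = antagonist.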

A short description of experiment [13]: qHTS assay to identify small molecule agonists of the AP-1 signaling pathway - cell viability counter screen (AID 1159525). Also: nearly all actives have a fitted effect of over 55% in size. The essentials: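 Same-well cytotoxicity counter screen of the Tox21 10K library in ME-180 cells. The readout is ATP-dependent luminescence after 5 h compound treatment. Data are normalised to DMSO and tetra n-octyl ammonium bromide controls.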

A short description of experiment [14]: qHTS assay to identify small molecule agonists of the AP-1 signaling pathway (AID 1159526). Also: % is scaled to controls: 0 for no effect and ±100 for the full control effect.
For experiment [15], the target named is Retinoic acid receptor RXR-alpha (Homo sapiens) (UniProt P19793). In words: qHTS assay to identify small molecule agonists of the RXR signaling pathway (AID 1159527). Also: % is scaled to controls: 0 for no effect and ±100 for the full control effect; nearly all actives have a fitted effect of over 35% in size. The essentials:
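Read-out: beta-lactamase FRET ratio (405 nm excitation, 460 and 530 nm emission) after 2 hr substrate loading at room temperature. Cells were RXR-alpha-UAS-bla HEK 293T treated with compounds for 16 hr in 2% charcoal-stripped FBS medium.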

Sequence of Retinoic acid receptor RXR-alpha (Homo sapiens) (P19793 whole entry, looked up): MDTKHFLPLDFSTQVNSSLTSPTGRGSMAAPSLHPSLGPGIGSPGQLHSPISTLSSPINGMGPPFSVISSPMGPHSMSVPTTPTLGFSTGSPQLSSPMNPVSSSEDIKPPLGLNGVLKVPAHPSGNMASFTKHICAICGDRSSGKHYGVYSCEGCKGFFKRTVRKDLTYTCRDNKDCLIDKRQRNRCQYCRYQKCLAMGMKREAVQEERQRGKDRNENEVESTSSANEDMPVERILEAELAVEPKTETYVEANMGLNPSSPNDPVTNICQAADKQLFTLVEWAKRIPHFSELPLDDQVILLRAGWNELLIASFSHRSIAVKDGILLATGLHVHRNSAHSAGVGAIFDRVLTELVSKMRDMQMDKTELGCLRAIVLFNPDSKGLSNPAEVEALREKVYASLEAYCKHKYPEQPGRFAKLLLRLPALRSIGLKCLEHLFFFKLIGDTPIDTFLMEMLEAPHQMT
Sequence of Vitamin D3 receptor (Homo sapiens) (P11473 whole entry, looked up): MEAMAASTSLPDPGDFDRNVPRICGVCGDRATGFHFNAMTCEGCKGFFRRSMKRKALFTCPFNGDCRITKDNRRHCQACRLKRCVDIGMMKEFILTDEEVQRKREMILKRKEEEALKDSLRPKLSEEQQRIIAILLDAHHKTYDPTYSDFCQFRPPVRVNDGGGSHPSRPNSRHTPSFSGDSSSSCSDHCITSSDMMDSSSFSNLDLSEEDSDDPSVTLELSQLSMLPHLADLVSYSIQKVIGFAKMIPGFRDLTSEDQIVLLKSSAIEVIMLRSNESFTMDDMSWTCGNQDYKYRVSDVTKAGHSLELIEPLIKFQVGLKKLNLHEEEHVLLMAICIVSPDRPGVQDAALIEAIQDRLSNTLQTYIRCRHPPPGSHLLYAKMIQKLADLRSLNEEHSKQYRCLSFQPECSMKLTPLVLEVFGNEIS
Sequence of Peroxisome proliferator-activated receptor delta (Homo sapiens) (Q03181 whole entry, looked up): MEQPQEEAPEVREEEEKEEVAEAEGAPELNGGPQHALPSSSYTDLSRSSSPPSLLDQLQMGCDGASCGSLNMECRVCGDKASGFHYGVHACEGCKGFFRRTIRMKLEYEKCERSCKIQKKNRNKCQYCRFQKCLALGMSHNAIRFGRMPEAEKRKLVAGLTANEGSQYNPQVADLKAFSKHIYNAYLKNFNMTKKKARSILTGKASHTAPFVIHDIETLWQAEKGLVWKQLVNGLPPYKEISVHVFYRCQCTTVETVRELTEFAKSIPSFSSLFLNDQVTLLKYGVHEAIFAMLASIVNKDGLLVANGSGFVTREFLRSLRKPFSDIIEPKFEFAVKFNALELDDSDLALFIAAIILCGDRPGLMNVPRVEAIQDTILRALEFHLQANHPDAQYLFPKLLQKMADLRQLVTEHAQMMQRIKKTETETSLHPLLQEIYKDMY

Regarding `Clc1ccc(-c2ccc(Cl)c(Cl)c2Cl)c(Cl)c1Cl`, the results for the Potency in [1] and in [4] were 20.8 µM (active) and 46.6 µM (active), respectively. Also, the Potency entry in experiment [2], in experiment [3], in [6], in [7], in experiment [8] and in [9] was “inactive” in each case. In addition, the Potency entry in experiment [10], in experiment [11], in [12], in experiment [13] and in [14] was “inactive” in each case. In addition, the outcome in experiment [5] was inactive.

Consider `CCCCCCCCCCBr`, for which the Potency entry in experiment [11], in experiment [12] and in [13] was “inactive” throughout. Also, the compound was called inactive in experiment [15].

`ClCCN1CCOCC1`: the Potency entry in experiment [11], in experiment [12], in [13] and in [14] was “inactive” throughout. In addition, the outcome in [15] was inactive.

As to `Brc1c(Br)c(Br)c(Oc2c(Br)c(Br)c(Br)c(Br)c2Br)c(Br)c1Br`, the activity, negative = cytotoxicity in experiment [11] is -0.215% [at 19 µM]. Besides, the activity change, negative = inhibition in experiment [12] was 5.56% [at 19 µM]. Besides, in experiment [13], the viability change, negative = cytotoxic is 2.51% [at 15.8 µM]. Besides, in experiment [14], the activation is 8.87% [at 15.8 µM].

Consider `N#Cc1ccc(O)cc1`, for which the Potency result in experiment [11], in experiment [12], in experiment [13] and in experiment [14] was “inactive” each time. Further, the compound was called inactive in experiment [15].

Regarding `Clc1ccc(Oc2ccccc2)cc1`, the Potency result in experiment [11], in [12], in [13] and in [14] was “inactive” each time.

As to `BrCC(Br)c1ccccc1` (stereo not drawn), the Potency entry in experiment [11], in [12], in experiment [13] and in experiment [14] was “inactive” in each case.

Consider `O=C(Cl)c1ccc(Cl)cc1`, for which the Potency entry in experiment [11], in [12], in experiment [13] and in [14] was “inactive” throughout.

For `COP(=O)(CCC(=O)NCO)OC`, the Potency result in experiment [11], in experiment [12], in [13] and in [14] was “inactive” throughout. Moreover, in experiment [15], the compound was called inactive.

For the compound `COC[C@H](C)N(C(=O)CCl)c1c(C)csc1C`, the Potency result in [11], in experiment [12], in [13] and in experiment [14] was “inactive” throughout.

Consider `N#Cc1ccccc1Cl`, for which the Potency result in experiment [11], in experiment [12], in [13] and in [14] was “inactive” each time.

Consider `CC(=[OH+])/C=C(/C)[O-].CC(=[OH+])/C=C(\C)[O-].CC(=[OH+])/C=C(\C)[O-].[Fe]`, for which the Potency entry in [11], in experiment [12], in experiment [13] and in [14] was “inactive” each time. Further, the outcome in experiment [15] was inactive.

For `CN(CCCC(O)c1cccnc1)N=O` (stereo not drawn), the Potency entry in [11], in [12], in [13] and in experiment [14] was “inactive” each time.

In the case of `COc1ccc([N+](=O)[O-])cc1O`, the Potency entry in experiment [11], in experiment [12], in experiment [13] and in [14] was “inactive” throughout. The result in experiment [15] was inactive.

For the compound `CC(=O)c1ccc(-c2ccccc2)cc1`, the Potency result in [11], in experiment [12], in [13] and in [14] was “inactive” in each case.

In the case of `N#CCCO`, the Potency entry in [11], in [12], in [13] and in [14] was “inactive” each time. The call in experiment [15] was inactive.

Consider `Cc1ccc(CCl)cc1`, for which the Potency entry in experiment [11], in experiment [12], in experiment [13] and in experiment [14] was “inactive” each time. For the same compound, the outcome in experiment [15] was inactive.

For `Cc1cc(Cl)ccc1O[C@H](C)C(=O)O`, the Potency entry in experiment [11], in experiment [12], in experiment [13] and in [14] was “inactive” throughout.

For the compound `O=[N+]([O-])c1cc(Cl)ccc1Cl`, the Potency result in experiment [11], in [12], in experiment [13] and in [14] was “inactive” each time.
